According to PubChem BioAssay (Tox21):
Values joined by “and” are separate entries in the source; they are usually repeats but may differ in a detail not shown here. Identical values can stand only once. Inconclusive results are not listed. Entries that show only a call come without a potency. Unmarked numbers belong to inactive results. Active and inactive are the calls of the source. Calls follow the shape of the dose curve; as a rule, active = well fitted cell-killing curve with a large enough effect in the repeat runs; inconclusive = weak or mixed curves, or effect the other way; inactive = flat fitted curve, though single readings scatter.

assay: qHTS assay to identify small molecule agonists of the TGF-beta/Smad signaling pathway - cell viability counter screen (AID 1346829); settings: SBE-bla HEK293T viability, CellTiter-Glo luminescence, 5 h; series mostly up to 76.8 µM; also: nearly all actives have a fitted effect of over 45% in size; as to activity change, negative = cytotoxicity: top concentration of the series differs between compounds
Text: National Center for Advancing Translational Sciences [NCATS]
NIH Chemical Genomics Center [NCGC]
U.S. Environmental Protection Agency [EPA]
National Institutes of Environmental Health Sciences [NIEHS]
National Toxicology Program [NTP]
U.S. Food and Drug Administration [FDA]
Transforming growth factor beta (TGF-beta) superfamily consists of a large number of structurally related dimeric proteins that act as hormones or local mediators in regulating a wide range of biological functions. This superfamily includes TGF-betas themselves, the bone morphogenetic proteins (BMPs) and the activins. These ligands induce oligomerization of serine/threonine receptor kinases and phosphorylate the cytoplasmic signaling molecules of Smad protein family. CellSensor SBE-bla HEK 293T cell line (Life Technologies, Carlsbad, CA), responsive to TGF-beta was used to screen Tox21 10K compound library for identification of agonists/antagonists of the Smad signaling pathway. This cell line contains a beta-lactamase reporter gene under control of the Smad binding element (SBE) stably integrated into HEK 293T cells. Also cytotoxicity of the compounds was tested in parallel by measuring the cell viability using CellTiter-Glo assay system in the same wells.
Tox21 Assay Protocol Summary:
SBE-bla HEK 293T cells were dispensed at 4,000/well in 6 uL of assay medium into black wall/clear-bottom 1536-well plates using a Multidrop Combi (ThermoFisher Scientific, Waltham, MA) dispenser. After the assay plates were incubated at 37 C and 5% CO2 for an overnight, 23 nL of compounds dissolved in DMSO, positive controls or DMSO only was transferred to the assay plate by a Pintool station (Kalypsys, San Diego, CA). The assay plates were incubated at 37 C and 5% CO2 for 5 hr. One uL of LiveBLAzer B/G FRET substrate (Life Technologies) was added using a Flying Reagent Dispenser (FRD, Aurora Discovery, San Diego, CA) and the plates were incubated at room temperature for 2 hr. Fluorescence intensity (405 nm excitation, 460 nm and 530 nm emissions) was measured using an Envision plate reader (PerkinElmer, Shelton, CT). For cytotoxicity read, 4 uL of CellTiter-Glo reagent (Promega Corporation, Madison, WI) was added to each well of the assay plates using FRD. After 30min incubation at room temperature, the luminescence intensity was measured using ViewLux plate reader (PerkinElmer).
Potency is read from the fitted curve at half-maximal effect.

Row | SMILES | Potency | activity change, negative = cytotoxicity
1 | CC[C@H](C)COC(=O)/C=C/c1ccc(N=Cc2ccc(OC)cc2)cc1 | inactive | –
2 | c1cnccn1 | inactive | –
3 | Nc1nc2c(ncn2COCCO)c(=O)[nH]1 | inactive | –
4 | COC(=O)C1=C(C)NC(C)=C(C(=O)OCCN2CCN(C(c3ccccc3)c3ccccc3)CC2)C1c1cccc([N+](=O)[O-])c1 (stereo not given) | inactive | –
5 | CC1(C)CC(O)CC(C)(C)N1 | inactive | –
6 | O=C(O)O | – | 8.74% [at 6.97 µM]
7 | O=C(O)[C@H](O)[C@@H](O)[C@H](O[C@@H]1O[C@H](CO)[C@H](O)[C@H](O)[C@H]1O)[C@H](O)CO | inactive | –
8 | CCO[Si](OCC)(OCC)OCC | inactive | –
9 | O=C(c1ccc(O)c(O)c1)c1ccc(O)cc1O | inactive | –
10 | O=C(O)c1cccc(C(F)(F)F)c1 | inactive | –
11 | C=CC(C)(CCC=C(C)C)OC=O (stereo not given) | inactive | –
12 | Cc1cc(C(C#N)c2ccc(Cl)cc2)c(Cl)cc1NC(=O)c1cc(I)cc(I)c1O (stereo not given) | inactive | –
13 | CC(C)(C)c1csc(-c2cc3cc(OCc4ccccc4CC(=O)O)ccc3o2)n1 | inactive | –
14 | Cc1ccc(C(C)C)cc2c(C)ccc1-2 | inactive | –
15 | CCCC[P+](C)(CCCC)CCCC | inactive | –
16 | Cc1cc(C(C)(C)C)cc(C)c1CC1=NCCN1 | inactive | –
17 | CCCCCCCC/C=C\CCCCCCCCN | inactive | –
18 | Nc1nc(N)nc(-c2cc(Cl)ccc2Cl)n1 | inactive | –
19 | CC(C)OC(=O)C(O)(CC(=O)O)CC(=O)O | inactive | –
20 | C[C@H]1NCc2cc(-c3ccc4c(=O)c(C(=O)O)cn(C5CC5)c4c3OC(F)F)ccc21 | – | 0.347% [at 15.8 µM]

Row | SMILES | Potency | activity change, negative = cytotoxicity
21 | O=C(O)CN(CCN(CC(=O)O)CC(=O)O)CC(=O)O | – | 9.65% [at 2.72 µM]
22 | C=C(C)C(=O)OCCCCCCCCCC | inactive | –
23 | FC(F)(F)c1cccc(Cl)c1 | inactive | –
24 | CC(=O)CC(=O)Nc1ccc(S(=O)(=O)O)cc1 | inactive | –
25 | S=C([S-])NCCNC(=S)[S-].S=C([S-])NCCNC(=S)[S-].[Mn+2].[Zn+2] | inactive | –
26 | C=CCCC(=O)/C=C/C1C(C)=CCCC1(C)C (stereo not given) | inactive | –
27 | NC(=S)NC(N)=S | inactive | –
28 | CN(C)c1ccc(C(=C2C=CC(=[N+](C)C)C=C2)c2ccc(N(C)C)cc2)cc1 | 19.4 µM (active) and 49 µM (active) and 23.9 µM (active) | –
29 | O=C(Oc1ccccc1)Oc1ccccc1 | inactive | –
30 | COC1=C(OC)C(=O)C(CCCCCCCCCCO)=C(C)C1=O | inactive | –
31 | CC(C)NC[C@@H](O)COc1ccc(CC(N)=O)cc1 | inactive | –
32 | OC[C@H]1O[C@H](O[C@H]2O[C@H](CO)[C@@H](O)[C@H](O)[C@H]2O)[C@H](O)[C@@H](O)[C@@H]1O | inactive | –
33 | CN(C)[C@@H](CCOc1cccc2ccccc12)c1ccccc1 | inactive | –
34 | c1ccc(C(O[C@@H]2CCCN(CCc3ccc4c(c3)OCO4)C2)c2ccccc2)cc1 | inactive | –
35 | O=S(=O)(O)c1ccccc1/C=C/c1ccc(-c2ccc(/C=C/c3ccccc3S(=O)(=O)O)cc2)cc1 | inactive | –
36 | O=c1c(O)c(-c2ccc(O)cc2O)oc2cc(O)cc(O)c12 | inactive | –
37 | CC(C)CCCCCOC(=O)CCS | inactive | –
38 | Cc1c(C)c2c(c(C)c1O)CC[C@@](C)(CCC[C@H](C)CCC[C@H](C)CCCC(C)C)O2 | inactive | –
39 | NC[C@H]1O[C@H](O[C@H]2[C@H](O[C@@H]3O[C@H](CO)[C@@H](O)[C@H]3O)C(O)[C@H](N)C[C@@H]2N)[C@H](N)[C@@H](O)[C@@H]1O (stereo not given in full) | – | 21.1% [at 6.97 µM]
40 | CCCCN(CCCC)CC(O)c1cc(Cl)cc2c1-c1ccc(Cl)cc1/C2=C/c1ccc(Cl)cc1 (stereo not given) | inactive | –
